Bioassay records deposited in PubChem BioAssay by National Center for Advancing Translational Sciences (NCATS).
Sampled rows, rich in hits. Any-hit rate of the full collection: about 11%.
BAZ2B block – qHTS Assay for Inhibitors of BAZ2B; AlphaScreen BAZ2B-H3K14Ac peptide displacement; Potency, µM (highest dose often 114 µM), for the others: top-dose activity change, negative = inhibition, most hits filed as inhibitors; hit rate 4.4% among 360,000; further: on the % scale 0 is the no-effect control and ±100 the full control effect; nearly all actives have a fitted effect of over 60% in size
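AlphaScreen displacement of biotin-H3(5-23)K14Ac peptide (50 nM final) from BAZ2B (50 nM final) in PBS pH 7.4, 0.01% Tween-20; complex preformed 30 min RT, then compounds (top 110 uM) 30 min RT, beads 20 min dark.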
HP1b chromo inh – HTS for Inhibitors of HP1-beta Chromodomain Interactions with Methylated Histone Tails | AlphaScreen HP1-beta / biotin-H3K9me3 peptide binding | hit rate 0.56% among 390,000 | Chromobox protein homolog 1 (Homo sapiens), P83916 | Potency, µM (titrated, usually from 114 µM), without a hit: at the top dose activity change, negative = inhibition, hits mostly inhibitors; further: nearly all actives have a fitted effect of over 70% in size
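AlphaScreen: HP1-beta (50 nM) preformed 30 min with biotin-H3(1-18)K9me3 peptide (50 nM) in PBS pH 7.4, 0.01% Tween-20. Compound added for 30 min at RT, then streptavidin donor/nickel chelate acceptor beads (10 ug/mL) for 30 min.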
JMJD2A Tudor – qHTS Assay for Inhibitors of JMJD2A-Tudor Domain; Lysine-specific demethylase 4A (Homo sapiens), O75164; AlphaScreen JMJD2A-Tudor / H3K4me3 peptide binding; Potency, µM (doses to about 114 µM), for inactives: at the highest dose activity change, negative = inhibition, hits mostly inhibitors; hit rate 4.4% among 390,000; AID 504339, 2011; further: on the % scale 0 is the no-effect control and ±100 the full control effect; nearly all actives have a fitted effect of over 50% in size
VDR inhibitor – Inhibitors of the vitamin D receptor (VDR): qHTS. VDR-SRC2-3 peptide fluorescence polarization, 2 h. Potency, µM, inactives show max response, negative = inhibition, most hits filed as inhibitors. hit rate 0.93% among 400,000. AID 504847, 2011; further: on the % scale 0 is the no-effect control and ±100 the full control effect
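Reagent solutions, kept cold and dark, are dispensed first; compounds are then pinned in at 23 nl, plates briefly spun, and incubated 2 h at ambient temperature. Inhibition of VDR–SRC2-3 peptide binding is read by fluorescence polarization.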
G9a block – qHTS Assay for Inhibitors of Histone Lysine Methyltransferase G9a. G9a H3K9 monomethylation, AlphaScreen, 2 h. Potency, µM (top dose mostly 102 µM), for the others: at the top dose activity, negative = inhibition, actives largely listed as inhibitors. hit rate 8.8% among 350,000. Histone-lysine N-methyltransferase EHMT2 (Homo sapiens), Q96KQ7; further: on the % scale 0 is the no-effect control and ±100 the full control effect; nearly all actives have a fitted effect of over 75% in size
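Compounds were preincubated with 20 nM G9a for 15 min, after which biotinylated H3K9 peptide (500 nM) and SAM (20 uM) started a 2 h room-temperature reaction. Monomethylated product was quantified by antibody-based AlphaScreen chemiluminescence.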
PLK1 PBD block – qHTS for Inhibitors of PLK1-PDB (polo-like kinase 1 - polo-box domain): Primary Screen. hit rate 2.8% among 360,000. Potency, µM, for inactives: max response, negative = inhibition, most hits filed as inhibitors. Plk1 PBD binding of FITC phosphopeptide, fluorescence polarization. AID 720504, 2013; further: series mostly up to about 57 µM; on the % scale 0 is the no-effect control and ±100 the full control effect; nearly all actives have a fitted effect of over 65% in size
* = called active by the depositor; ? = inconclusive; · = not tested or not shown; ! = a repeat was not active; [ ] = dose if it differs, or a comment. The call rests on the fitted dose curve; in most records, active means well fitted curve in the direction sought with a large enough effect; inconclusive means small, poorly fitted or top-dose-only effect, or another doubt; inactive means no such curve, though single readings can be large; an effect the other way counts as inactive or inconclusive. Potency means the concentration at half of the fitted maximal effect.

SMILES	BAZ2B block	HP1b chromo inh	JMJD2A Tudor	VDR inhibitor	G9a block	PLK1 PBD block
CCCCCSc1nc2c(c(=O)[nH]c(=O)n2C)n1C(C)C	8%	9%	-8%	-13%	40µM*	?
COc1cc(/C=C(/C#N)C(=O)NC(C)c2ccccc2)cc(OC)c1O (configuration not stated)	?	-16%	-24%	-4%	14µM*	34%
CN1CCN(CCCNC(=O)c2ccc(/C=C3\Sc4ccccc4N(Cc4ccc(F)cc4)C3=O)cc2)CC1	?	-15%	?	-14%	?	-1%
COCCCNC(=O)/C(C#N)=C/c1ccc(OCC(=O)O)c(OC)c1	20µM*	?	50µM*	-5%	13µM*	21µM*
CN(Cc1ccco1)c1ncncc1-c1ccccc1C(F)(F)F	·	·	·	50µM*	6%[0.501 µM]	·
C=CCn1c(CCSCc2ccccc2)n[nH]c1=S	-10%	16%	16µM*	-16%	7.1µM*	-7%
COc1ccc(NC(=O)CCN2CCOCC2)c(OC)c1	7%	30%	-12%	-13%	-2%[0.501 µM]	-4%
CCc1ccccc1N(C)C(=O)c1sc2nc3n(c(=O)c2c1C)CCCCC3	-26%	40%	-13%	1%	?	·
Cc1ccc(-c2noc(C3CCCN(C(=O)c4ccccc4Br)C3)n2)o1 (configuration not stated)	-18%	20%	-14%	5%	25µM*	-12%
Cn1cnnc1SCc1ccccc1	13%	11%	-19%	-4%	1.3µM*	-9%
O=C(CCC1N=C2c3ccccc3N=C(SCc3ccc(Cl)cc3)N2C1=O)NCCc1ccccc1 (configuration not stated)	-3%	12%	-17%	5%	-3%[59 µM]	·
Oc1ccc2ccccc2c1C=Nc1ccc(N2CCOCC2)cc1	40µM*	?	50µM*	-14%	?	-8%
Cc1ccc(CNC(=O)c2cn(C3CCCCC3)c(=O)c3c2c2ccccc2n3C)o1	-32%	-2%	-34%	79µM*	50µM*	?
S=C(NCCCc1cnc[nH]1)NCCCN(Cc1ccccc1)c1ccc(Br)cn1	·	·	56µM*	·	·	·
CCCCCCCCCCCCCCCC[N+](C)(C)CC	6%	17%	-8%	-5%	14µM*!	-3%
Cc1ccc(NC(=O)COC(=O)CCC(=O)c2ccc(C(C)(C)C)cc2)c([N+](=O)[O-])c1	?	?	?	-1%	11µM*	-11%
CCN1CCN(c2ncc3c(n2)CCN(Cc2ccc(OC(C)C)cc2)C3)CC1	?	-12%	?	-1%	?	·
O=C(CCSc1nnc(-c2ccc(O)cc2)o1)N1CCOCC1	-4%	43%	5%	5%	-3%	-6%
COCC(=O)Nc1nnc(-c2cccs2)s1	4%	26%	-8%	9%	45µM*	?
COc1cc(-c2nnc(SCC(=O)Nc3ccc(F)c(Cl)c3)o2)cc(OC)c1OC	-1%	26%	-10%	12%	-31%[59 µM]	·
COc1ccc(NC(=S)NCC2CCCO2)c(C)c1 (configuration not stated)	5%	7%	-10%	-21%	15%[59 µM]	-10%
Cc1ccc(S(=O)(=O)N2CCOCC2)cc1-c1n[nH]c(=S)n1-c1ccccc1	10%	37%	6.3µM*	8%	-8%[12.7 µM]	-6%
COc1ccc(OC)c(NC(=O)c2cc(-c3ccc(Cl)s3)nc3ccccc23)c1	3%	35%	7%	-14%	-3%[59 µM]	·
